# Assay outcomes deposited in PubChem by several laboratories.
# Tat transport: E. coli Tat transport inhibition | inhibition, % at 10 µM | 0.036% of 340,000 active | E. coli MC4100 TorA-mCherry Tat export, fluorescence;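 active = mean replicate inhibition at least 50% and at least half of replicates individually reaching 50%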;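 note: exported cargo escapes ClpAP degradation while cytoplasmic cargo is degraded and loses fluorescence; 0% = median of neutral control wells and 100% = median of NaSCN control wells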
# AddAB inh: less growth of phage-infected E. coli with AddAB; AID 435030; 0.29% of 330,000 active; inhibition, % at 11.9 µM; E. coli expressing H. pylori AddAB, absorbance growth; in the data active = inhibition above about 12%;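 note: 0% = vehicle wells of infected cells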
# phage Ecoli inh: E. coli growth loss with phage present; growth absorbance; inhibition, % at 11.9 µM; 0.26% of 360,000 active; AID 651602; in the data active = inhibition above about 11%
# E coli growth-1: reduces bacterial viability in AddAB counter-screen; E. coli V3065 growth, OD600 absorbance, 18 h; inhibition, % at 11.9 µM; 0.27% of 330,000 active;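 active = inhibition above the campaign's mean inhibition across all tested compounds plus 3 SD, cut at about 9.9% in these data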;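 note: uninfected addAB+ strain grown without phage in ampicillin broth; 0% = DMSO wells and 100% = ciprofloxacin 0.95 µg/ml wells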
# E coli growth-2: E. coli growth inhibition | Escherichia coli growth, OD600, 23 h; stronger effect = lower value | OD600 absorbance (test concentration not listed) | 0.21% of 330,000 active;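 active = OD600 absorbance below the run mean of sample wells minus 3.6 SD, in any replicate, cut at about 0.56 in these data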
# * hit, by the source's call; i = inactive; . = no result shown. Hits are enriched below; roughly 0.51% of the tested compounds scored in any of these assays.
SMILES,Tat transport,AddAB inh,phage Ecoli inh,E coli growth-1,E coli growth-2
O=S(c1cc(Cl)cc(Cl)c1O)c1cc(Cl)cc(Cl)c1O,.,.,10,.,.
COc1cc(C=C2SC(=O)N(Cc3ccccc3)C2=O)ccc1OCc1ccncc1,.,.,.,.,0.65
O=C(NNC(=S)NC(=O)c1ccccc1)c1ccc([N+](=O)[O-])cc1,-2,-3,-9,-2,0.6
CCN1/C(=C/C=C/c2oc3ccc4ccccc4c3[n+]2CC)Oc2ccc3ccccc3c21,.,11,.,11*,0.69
COc1ccc(C=NN(C)C2=NS(=O)(=O)c3ccccc32)cc1OC,.,.,.,.,0.7
CC1CCCCC1NC(=O)C1CCN(S(=O)(=O)c2ccc(-n3cnnn3)cc2)CC1 (centres undefined),6,10,3,38*,0.77
Cc1noc(NS(=O)(=O)c2ccc(NC(=O)CCn3c(=O)oc4ccccc43)cc2)c1C,-15,11,11,10*,0.76
Cc1ccc(Nc2c(-c3ccccn3)nc3ccc(C)cn23)cc1,-4,9,5,7,0.46*
COc1ccc(C=NOCC(=O)NCC(C)C)c(OC)c1,.,.,.,.,0.7
CCCCCCCCCCCCCCCC[n+]1ccc(C=NO)cc1,.,.,.,.,0.4*
COc1cc(C=NNC(=O)C2CCN(CC(O)COCc3ccccc3)CC2)cc(OC)c1OC (centres undefined),.,.,.,.,0.71
C=C(C)C(=O)N1CC2(CC(c3cccc(NC(=O)CCCCC)c3)=NO2)CC1C(N)=O (centres undefined),.,.,.,.,0.67
CCN(c1ccccc1)S(=O)(=O)c1ccc(Cl)c(C(=O)O)c1,-5,-1,-2,-2,0.55*
CC(=CC(=O)OCCCCCCCCC(=O)O)CC1OCC(CC2OC2C(C)C(C)O)C(O)C1O (centres undefined),.,.,.,.,0.12*
CCC[C@@H](CN1CCC[C@H]1CN1C(N)=NC[C@H]1CC(C)C)N1C[C@@H]([C@H](C)CC)N(CCCC2CCCC2)C1=N,-1,3,4,5,0.43*
O=[N+]([O-])c1ccc(C=NNS(=O)(=O)c2ccc(Cl)cc2)o1,.,.,.,.,0.5
NCCCn1c(C(=O)c2cc(Cl)c(N)c(Cl)c2)c2ccc([N+](=O)[O-])cc2[n+]1[O-],9,15*,7,12*,0.42*
C(=C\c1nc2ccccc2[nH]1)/c1ccccc1,4,1,2,-2,0.53*
CCn1cc(C(=O)NNC(=O)c2ccc(Cl)cc2)c(=O)c2ccc(C)nc21,0,2,.,1,0.38*
CC(Cc1ccccc1)=NNC(=O)CNC(=O)c1cccc(F)c1,.,.,.,.,0.61
CCCCCCCCCCCCCCCC[n+]1cccc2ccccc21,5,6,4,4,0.092*
Cc1ccc(S(=O)(=O)NN=Cc2ccc([N+](=O)[O-])o2)cc1,.,.,.,.,0.47*
Cc1ccc(C(=O)N/C(=C\c2ccc(-c3cccc([N+](=O)[O-])c3)o2)C(=O)NCCCN(C)C)cc1,-3,-2,0,-1,0.72
COc1ccc2nc(C)cc(NN=Cc3ccccc3)c2c1,.,.,.,.,0.44*
N/C(=N\N=Cc1ccc(F)cc1)NN=Cc1ccc(F)cc1,.,.,.,.,0.42*
SMILES,Tat transport,AddAB inh,phage Ecoli inh,E coli growth-1,E coli growth-2
Cc1nc2ccccc2n1N=Cc1ccc([N+](=O)[O-])o1,.,.,.,.,0.29*
c1ccc(-c2cc3c(ccc4nonc43)nn2)cc1,-1,4,0,2,0.66
COc1cccc(/C=N/Nc2ccnc(=O)[nH]2)c1O,7,6,2,13*,.
CCOc1ccc(Cn2cc(F)c(=O)[nH]c2=O)cc1,-9,2,3,1,0.65
O=C(CNC(=O)c1cccc(F)c1)NN=C/C=C/c1ccccc1,.,.,.,.,0.72
CCSc1nnc(NC(=O)c2cnccn2)s1,.,1,.,0,0.72
CC(=NNc1ccc(C)c(Cl)c1)c1ccncc1,.,.,.,.,0.67
CN(C)c1ccc(C=c2c3ccccc3n3c2cc(-c2ccccc2)[n+]3C)cc1,i,.,11*,.,.
O=[N+]([O-])c1ccc(-c2cccnc2)cc1,-8,.,4,.,0.53*
O=C(CSc1nnc(-c2cccnc2)o1)Nc1ccc(F)cc1,.,.,4,.,.
Cc1cn(C2CC(O)C(O)C(CO)O2)c(=O)[nH]c1=O (centres undefined),.,.,3,.,.
C=CCOC(=O)c1cn(CC)c2nc(C)ccc2c1=O,-9,1,2,-1,0.52*
S=C(NCc1ccccc1)NCc1ccc(CNC(=S)NCc2ccccc2)cc1,-7,2,2,0,0.69
C=CCn1c(=O)c(C(=O)NCc2ccccc2)c(O)c2ccccc21,1,11,10,11*,0.68
COc1cccc(NC(=S)Nc2ccc(F)cc2)c1,12,1,4,0,0.7
Cc1c2ccncc2cc2c1[nH]c1ccccc12,4,.,4,.,0.41*
COc1ccc(-c2cc(C3C4C=CCC[C@@]4(C)C(=O)N3Cc3ccccc3)ccc2F)cc1OC (some centres undefined),.,.,.,.,0.69
C=C1CCN(C(C(=O)NCc2ccc(Cl)cc2)C(C)C)S(=O)(=O)c2ccccc21 (centres undefined),.,.,.,.,0.69
CO/N=C(/C(=O)N[C@@H]1C(=O)N2C(C(=O)O)=CCS[C@H]12)c1cnc(N)s1,.,100*,.,100*,.
CCOC(=O)C1=C(N)n2c(sc(=Cc3cccs3)c2=O)=C(C(=O)OCC)C1c1cccs1 (centres undefined),.,.,.,.,0.74
O=C1c2cccnc2-c2ncccc21,-2,0,2,1,0.71
Oc1ccc(C=NN(Cc2ccccc2)c2ccccc2)cc1,.,.,.,.,0.69
Cc1cc(C)c(S(=O)(=O)NN=Cc2ccc([N+](=O)[O-])o2)c(C)c1,.,.,.,.,0.51*
Oc1ccccc1N=N/C(=N/Nc1ccccc1O)c1ccccc1,1,4,1,1,.
O=C(Nc1cccc(Cl)c1)c1cc(N=Nc2ccc([N+](=O)[O-])cc2Cl)ccc1O,-3,2,3,1,0.5*
SMILES,Tat transport,AddAB inh,phage Ecoli inh,E coli growth-1,E coli growth-2
Cc1nc2c(Br)cc(Br)cc2cc1O,3,4,8,7,0.56*
O=C(NN=Cc1ccc(Cl)s1)c1ccc(Cn2cccn2)o1,.,.,.,.,0.65
Cc1ccc(C(=O)ON=Cc2c(Cl)n(C)c3ccccc23)cc1,.,.,.,.,0.75
CCOc1cccc(/C=N/Nc2ccc(S(=O)(=O)N(CC)CC)cn2)c1O,-5,12,13*,12*,.
CN(C)c1ccc(O)c2c1CC1CC3C(N(C)C)C(=O)C(C(N)=O)=C(O)[C@]3(O)C(=O)C1=C2O (some centres undefined),.,.,.,.,0.071*
CC1c2cccc(O)c2C(=O)C2C(=O)C3(O)C(=O)C(C(N)=O)C(=O)C(N(C)C)C3C(O)C21 (centres undefined),.,.,.,.,0.068*
COCC1=C(C(=O)OC(C)OC(=O)OC(C)C)N2C(=O)[C@@H](NC(=O)/C(=N\OC)c3csc(N)n3)[C@H]2SC1 (some centres undefined),-4,-1,7,2,.
CC1CN(C(C)CO)C(=O)c2cc(NS(=O)(=O)c3cn(C)cn3)ccc2OC1CN(C)C(=O)Nc1ccccc1 (centres undefined),.,.,.,.,0.68
O=[N+]([O-])c1ccc(/C=C/C2=NN(c3ccccc3)C(c3ccco3)C2)o1 (centres undefined),-10,.,20*,.,0.62
CCc1ccc(S(=O)(=O)NN=Cc2ccc([N+](=O)[O-])o2)cc1,.,.,.,.,0.52
C[C@]12C=CC(=O)C=C1CCC1C2C(O)C[C@@]2(C)C1CC[C@]2(O)C(=O)COC(=O)CCC(=O)O (some centres undefined),.,.,.,.,0.72
